What all share (assay): peptide microarray binding signal (635 nm), min-max normalized on array (fraction of array maximum); higher = stronger binding
Assay [1] has as its target T1, HaloTag-ATRX ADD domain (163-292).
T1 chain: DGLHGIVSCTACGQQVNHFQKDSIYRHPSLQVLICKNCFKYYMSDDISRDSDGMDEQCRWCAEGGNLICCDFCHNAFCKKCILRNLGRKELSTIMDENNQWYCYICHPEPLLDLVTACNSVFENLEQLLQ
An outline of the steps:
(§1)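 Within each library, mean intensities of triplicate spots were min-max scaled to give the binding signal. The spots were histone 13-mer peptide–cellulose conjugates on nitrocellulose with a Cy3 tracer, blocked overnight at 4°C. They were then probed for 1 h at 4°C using biotin-labelled HaloTag reader fusions (10 nM to 1 μM) with streptavidin-Alexa Fluor 647 or rabbit histone antibodies (1:10,000 to 1:2,000) with anti-rabbit Alexa 647, and scanned at 635 nm for signal and 532 nm for misprints on an Axon GenePix 4000B.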

Assay [2] has as its target HaloTag-ING2 PHD (mouse Ing2 200-280). The procedure, abridged:
as §1

In assay [3] the target is anti-H3K4me3 antibody ab8580. The procedure, abridged: as §1
The target of assay [4] is anti-H3K9me3 antibody ab8898. An outline of the steps: as §1
The mark [5] stands for this setting: peptide region: H4 16-28, peptide modifications: H4R19me2a H4K20me2, binder concentration: 1:2,000 dilution.
[6] abbreviates: peptide region: H4 16-28, peptide modifications: H4R19me2a H4K20me2, binder concentration: 1:10,000 dilution.
Where [7] appears, read: peptide region: H4 16-28, peptide modifications: H4R19me1 H4K20me1, binder concentration: 1:2,000 dilution.
Setting [8] is: peptide region: H4 16-28, peptide modifications: H4R19me1 H4K20me1, binder concentration: 1:10,000 dilution.
Where [9] appears, read: peptide region: H4 16-28, peptide modifications: H4R19me2a H4K20ac, binder concentration: 1:2,000 dilution.
Where [10] appears, read: peptide region: H4 16-28, peptide modifications: H4R19me2a H4K20ac, binder concentration: 1:10,000 dilution.
The mark [11] stands for this setting: peptide region: H4 38-50, peptide modifications: H4K44ac H4R45me1, binder concentration: 1:2,000 dilution.
Where [12] appears, read: peptide region: H4 38-50, peptide modifications: H4K44ac H4R45me1, binder concentration: 1:10,000 dilution.
The mark [13] stands for this setting: peptide region: H4 38-50, peptide modifications: H4K44ac, binder concentration: 1:2,000 dilution.
Where [14] appears, read: peptide region: H4 38-50, peptide modifications: H4K44ac, binder concentration: 1:10,000 dilution.

From the supplement of paper PMC4022240 come the findings set out here.

± gives the standard deviation.

As to KRHRKVLRDNIQG [H4 16-28 K R H Rme2a Kme2 V L R D N I Q G], the “peptide microarray binding signal” value in assay [1] (peptide region: H4 16-28, peptide modifications: H4R19me2a H4K20me2, binder concentration: 50 nM) came out at 0.0248 ± 0.0013; in assay [1] (peptide region: H4 16-28, peptide modifications: H4R19me2a H4K20me2, binder concentration: 500 nM), 0.0149 ± 0.00068; in assay [2] (peptide region: H4 16-28, peptide modifications: H4R19me2a H4K20me2, binder concentration: 10 nM), 0.0209 ± 0.0011; in assay [2] (peptide region: H4 16-28, peptide modifications: H4R19me2a H4K20me2, binder concentration: 100 nM), 0.0188 ± 0.00076; in assay [3] (setting [5]), 0.00119 ± 1.7e-05; in assay [3] (setting [6]), 0.00348 ± 4.9e-05. In addition, the “peptide microarray binding signal” value was found to be 0.00113 ± 8.4e-05 in assay [4] (setting [5]) and 0.00427 ± 0.00011 in assay [4] (setting [6]).

Take KRHRKVLRDNIQG [H4 16-28 K R H Rme Kme V L R D N I Q G]: the “peptide microarray binding signal” value in assay [1] (peptide region: H4 16-28, peptide modifications: H4R19me1 H4K20me1, binder concentration: 50 nM) was 0.00552 ± 0.00017; in assay [1] (peptide region: H4 16-28, peptide modifications: H4R19me1 H4K20me1, binder concentration: 500 nM), 0.01 ± 0.00041; in assay [2] (peptide region: H4 16-28, peptide modifications: H4R19me1 H4K20me1, binder concentration: 10 nM) it was 0.00961 ± 0.00044; in assay [2] (peptide region: H4 16-28, peptide modifications: H4R19me1 H4K20me1, binder concentration: 100 nM), 0.0145 ± 0.0033; in assay [3] (setting [7]) it was 0.0027 ± 0.00027; in assay [3] (setting [8]) it was 0.002511 ± 2.2e-05. Moreover, the “peptide microarray binding signal” value in assay [4] (setting [7]) amounted to 0.00143 ± 4.1e-05; in assay [4] (setting [8]) it was 0.002133 ± 2e-05.

On to KRHRKVLRDNIQG [H4 16-28 K R H Rme2a Kac V L R D N I Q G], for which the “peptide microarray binding signal” value came to 0.003699 ± 3e-05 in assay [1] (peptide region: H4 16-28, peptide modifications: H4R19me2a H4K20ac, binder concentration: 50 nM); 0.006 in assay [1] (peptide region: H4 16-28, peptide modifications: H4R19me2a H4K20ac, binder concentration: 500 nM); 0.00871 ± 0.00039 in assay [2] (peptide region: H4 16-28, peptide modifications: H4R19me2a H4K20ac, binder concentration: 10 nM); 0.0218 ± 0.0012 in assay [2] (peptide region: H4 16-28, peptide modifications: H4R19me2a H4K20ac, binder concentration: 100 nM); 0.000774 ± 2.5e-05 in assay [3] (setting [9]); 0.00171 ± 3.3e-05 in assay [3] (setting [10]). The “peptide microarray binding signal” value in assay [4] (setting [9]) amounted to 0.0004379 ± 4.2e-06; in assay [4] (setting [10]), 0.001211 ± 1.2e-05.

As to ARRGGVKRISGLI [H4 38-50 A R R G G V Kac Rme I S G L I], the “peptide microarray binding signal” value was 0.0131 ± 0.00062 in assay [1] (peptide region: H4 38-50, peptide modifications: H4K44ac H4R45me1, binder concentration: 50 nM); 0.01695 ± 5.7e-05 in assay [1] (peptide region: H4 38-50, peptide modifications: H4K44ac H4R45me1, binder concentration: 500 nM); 0.0235 ± 0.0022 in assay [2] (peptide region: H4 38-50, peptide modifications: H4K44ac H4R45me1, binder concentration: 10 nM); 0.048 ± 0.0095 in assay [2] (peptide region: H4 38-50, peptide modifications: H4K44ac H4R45me1, binder concentration: 100 nM); 0.00338 ± 0.00048 in assay [3] (setting [11]); 0.00685 ± 0.0005 in assay [3] (setting [12]). In addition, the “peptide microarray binding signal” value in assay [4] (setting [11]) is 0.00296 ± 0.00039; in assay [4] (setting [12]), 0.00306 ± 4.5e-05.

On to ARRGGVKRISGLI [H4 38-50 A R R G G V Kac R I S G L I], for which the “peptide microarray binding signal” value is 0.00298 ± 0.00042 in assay [1] (peptide region: H4 38-50, peptide modifications: H4K44ac, binder concentration: 50 nM); 0.002238 ± 1.9e-05 in assay [1] (peptide region: H4 38-50, peptide modifications: H4K44ac, binder concentration: 500 nM); 0.00477 ± 0.00013 in assay [2] (peptide region: H4 38-50, peptide modifications: H4K44ac, binder concentration: 10 nM); 0.00751 ± 0.00045 in assay [2] (peptide region: H4 38-50, peptide modifications: H4K44ac, binder concentration: 100 nM); 0.00347 ± 0.0006 in assay [3] (setting [13]); 0.00251 ± 5.9e-05 in assay [3] (setting [14]). In addition, the “peptide microarray binding signal” value in assay [4] (setting [13]) stood at 0.00142 ± 3.6e-05; in assay [4] (setting [14]) it was 0.00138 ± 4.9e-05.
